S-ASM inh: inhibitors of human secretory acid sphingomyelinase. P17405. placental ASM, HMU-PC fluorogenic substrate, 60 min. Potency, µM (top dose mostly 57.5 µM), without a hit: top-dose activity change, negative = inhibition, hits mostly inhibitors. 0.006% of 340,000 active. AID 504937; note: potency is the fitted concentration of half-maximal effect
Target sequence (P17405 47-631 limits assumed): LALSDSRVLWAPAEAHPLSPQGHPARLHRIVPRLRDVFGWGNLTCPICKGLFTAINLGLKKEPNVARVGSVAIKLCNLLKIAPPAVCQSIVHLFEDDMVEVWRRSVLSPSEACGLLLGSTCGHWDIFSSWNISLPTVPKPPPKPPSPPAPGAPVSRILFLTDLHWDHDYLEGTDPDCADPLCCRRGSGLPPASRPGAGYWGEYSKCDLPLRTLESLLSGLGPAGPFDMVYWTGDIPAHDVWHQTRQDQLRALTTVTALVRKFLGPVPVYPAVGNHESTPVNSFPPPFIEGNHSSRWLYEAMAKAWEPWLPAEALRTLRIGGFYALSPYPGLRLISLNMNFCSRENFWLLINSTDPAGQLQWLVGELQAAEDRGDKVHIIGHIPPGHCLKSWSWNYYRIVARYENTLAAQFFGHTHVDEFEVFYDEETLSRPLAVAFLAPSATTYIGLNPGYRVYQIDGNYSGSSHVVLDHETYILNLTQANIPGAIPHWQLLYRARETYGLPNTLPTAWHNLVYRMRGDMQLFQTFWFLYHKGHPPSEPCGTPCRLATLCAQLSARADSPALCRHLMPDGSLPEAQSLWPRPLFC
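Human placenta-derived ASM preincubated with compound 10 min at room temperature, then reacted with 9 uM (final) fluorogenic HMU-PC substrate for 60 min at 37 C. Stop solution raises pH to 10; fluorescence read at Ex 386/Em 447 nm.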
TGFb SMAD3 inh: blocks TGF-b signaling; HepG2 CAGA-GFP TGF-b/SMAD3 reporter, GFP fluorescence, 18 h; TGF-beta stimulated, 500 pg/mL final; 1.2% of 410,000 active; Potency, µM (series often up to 46.1 µM), without a hit: at the highest dose activity, negative = inhibition, most hits filed as inhibitors; note: potency is the fitted concentration of half-maximal effect; % is set by controls: 0 for no effect and ±100 for the full control effect; nearly all actives have a fitted effect of over 65% in size
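TGF-beta reporter screen: HEPG2 CAGA-GFP, 1% FBS, 500 pg/mL TGF-beta final, 18 h; per-cell GFP summed per well; curves fitted and categorized by class.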
IL-1B inflam inh: inflammasome signaling inhibition, IL-1 beta readout; 4.7% of 360,000 active; activity change, % at 57.5 µM; AID 743279; THP-1 LPS/ATP IL-1B secretion, AlphaLISA, 16 h; hits give low values; in the data active = activity change below about -50%; inconclusive = mostly about -30% to -49%; note: % is set by controls: 0 for no effect and ±100 for the full control effect
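THP-1 cells pretreated 1 hr with compounds (up to 57.5 uM final), then stimulated with LPS (250 ng/mL final) plus ATP (1.25 mM final); secreted IL-1B measured by AlphaLISA after 16 hr, decreased signal indicating inhibition.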
HepG2 viability: kills HepG2 cells in TGF-b inhibitor counter-screen; 0.76% of 410,000 active; HepG2 CAGA-GFP viability, ATP luminescence, 18 h; Potency, µM (top dose mostly 46.1 µM), for inactives: at the top dose activity change, negative = cytotoxicity, hits mostly cytotoxic; note: potency is the fitted concentration of half-maximal effect
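HepG2 CAGA-GFP cells (1000/well, DMEM with 1% FBS) received compound, then TGF-beta at 500 pg/mL final, and were incubated 18 hours at 37 degrees C. Viability was read by CellTiter-Glo luminescence. Media-only wells were set as complete cell-killing and DMSO as no toxicity.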
DT40 TDP1 no CPT: qHTS for Inhibitors of human tyrosyl-DNA phosphodiesterase 1 (TDP1): qHTS in cells in absence of CPT. 15% of 420,000 active. DT40 Tdp1-/- hTDP1 cells, no CPT, ATP luminescence, 48 h. Potency, µM (doses to about 46.2 µM), for inactives: top-dose activity change, negative = growth inhibition, most hits filed as inhibitors; note: potency is the fitted concentration of half-maximal effect; % is set by controls: 0 for no effect and ±100 for the full control effect; nearly all actives have a fitted effect of over 55% in size
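Compound effects on proliferation are scored in DT40 Tdp1-/-;hTDP1 cells in the absence of CPT. ATP levels (CellTiter-Glo luminescence) are recorded after a ≥48 hr, 37 °C incubation.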
DT40 TDP1 CPT: growth inhibition of DT40 Tdp1-/-;hTDP1 cells with camptothecin (screen for TDP1 inhibitors); chicken DT40 Tdp1-/-;hTDP1 cells + 20 nM CPT, ATP luminescence, 48 h; Potency, µM (doses to about 46.2 µM), for inactives: at the top dose activity change, negative = growth inhibition, actives largely listed as inhibitors; 12% of 420,000 active; AID 686979; note: potency is the fitted concentration of half-maximal effect; % is set by controls: 0 for no effect and ±100 for the full control effect; nearly all actives have a fitted effect of over 55% in size
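Cell growth measured by CellTiter-Glo luminescence after a minimum 48 h, 37 C compound exposure with 20 nM CPT in Tdp1-knockout DT40 cells stably expressing hTDP1, seeded 400/well; qHTS titration format.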
* hit, by the source's call; ? = inconclusive; . = no result given; [ ] = dose if it differs, or a comment. An excerpt weighted towards active compounds, which were near 19% of everything screened. Unless noted, calls come from the whole dose curve; as a rule, active = well fitted curve in the direction sought with a large enough effect; inconclusive = small, poorly fitted or top-dose-only effect, or another doubt; inactive = no such curve, though single readings can be large; an effect the other way counts as inactive or inconclusive.

SMILES | S-ASM inh | TGFb SMAD3 inh | IL-1B inflam inh | HepG2 viability | DT40 TDP1 no CPT | DT40 TDP1 CPT
Cc1nc(SCc2nc3ccc(Br)cc3[nH]2)c2oc3ccccc3c2n1 | -23% | ? | . | -10% | . | .
Cc1ccc(S(=O)(=O)N(C)C)cc1NC(=O)c1ccc2ccccc2n1 | -3% | 2% | 19 | -19% | ? | 21µM*
O=S(=O)(NC1CC1)c1ccc(S(=O)(=O)N2CCCC3(CCCCC3)C2)cc1 | 0% | ? | 3 | -55% | ? | 13µM*
COc1ccc(-c2nc3cc(C)c(Br)c(C)n3c2Cc2ccc(C)cc2)cc1OC | . | -7% | 17 | -22% | ? | ?
CC(OC(=O)c1ccc2c(=O)n3c(nc2c1)CCCCC3)C(N)=O (stereo unspecified) | 5% | 1% | 20 | -15% | -27% | 19%
CCCSC1=N/C(=C\c2ccc([N+](=O)[O-])o2)C(=O)S1 | -9% | -13% | -7 | 27% | ? | 21µM*
Cc1ccc(OCCC(=O)OCC(=O)NCCc2ccc(Cl)cc2)cc1 | -7% | 4% | 12 | -4% | -21% | 1%
Cc1ccc(CNC(=O)c2ccc(N3CCC4(CC3)CC(c3ccccc3)=NO4)c(N)c2)cc1 | -2% | -9% | 40 | -45% | ? | 2.6µM*
CCCCCCNc1ncnc2c1sc1nc(N3CCOCC3)c3c(c12)CCCC3 | . | 8% | . | -4% | ? | ?
C/C(=N\OCC(=O)N/N=C/c1ccccc1)c1cccs1 | -5% | 0% | -9 | -7% | 5% | -12%
COCCNC(=O)c1cc2c(c(-c3cccc(-c4cc5ccccc5o4)c3)n1)[C@@H](CCO)N(S(=O)C(C)(C)C)C2 (stereo partly specified) | . | ? | -19 | -21% | ? | 16µM*
COc1ccc(NC(=O)Cn2c(=O)oc3cc(Cl)ccc32)c(OC)c1 | 4% | 20% | 10 | 1% | 6.5µM* | ?
CCc1ccc(NC(=O)c2c(Cl)nc(C)c(Cl)c2C)cc1 | -9% | ? | -1 | 0% | 26µM* | ?
Cc1ccc(NC(=O)CCc2nnc3n(C)c(=O)c4sccc4n23)cc1C | . | ? | . | 3% | -3% | -12%
CCn1c(SCC(=O)NCc2ccco2)nc2c1c(=O)n(C)c(=O)n2C | 2% | -9% | 9 | 0% | -1% | -5%
COC(=O)C1=C(C)NC(=O)NC1c1cn(-c2ccccc2)nc1-c1ccc(OC)c(Cl)c1 (stereo unspecified) | . | ? | . | -2% | 21µM* | ?
CCc1ccc2occ(CC(=O)N(Cc3ccc(N(C)C)cc3)C3CCS(=O)(=O)C3)c2c1 (stereo unspecified) | . | ? | . | -30% | ? | ?
Oc1cccc(/C=N/Nc2cc(N3CCCC3)nc(N3CCCC3)n2)c1 | . | ? | -102* | -30% | ? | ?
COC(=O)c1ccc(N2CCN(S(=O)(=O)c3ccc(Br)cc3)CC2)c([N+](=O)[O-])c1 | -19% | -1% | -18 | 1% | ? | ?
CCc1c(C)nc2ncnn2c1N1CCCC(C(=O)Nc2cc(F)ccc2C)C1 (stereo unspecified) | 1% | 9% | -5 | -1% | 21µM* | 16µM*
Cc1nnsc1C(=O)N1CCCC(C)(C(=O)NS(=O)(=O)C2CC2)C1 (stereo unspecified) | . | 3% | 21 | -4% | ? | ?
CCOC(=O)C1Nc2ccc(C)cc2C2C=CCC12 (stereo unspecified) | 3% | -15% | -13 | 3% | 18µM* | ?
CCCCCCCCN1C(=O)[C@H](CC(=O)NCc2ccc(C)o2)C[C@@]2(C(=O)OC)CCCCC=C12 | . | . | -54* | . | 21µM* | ?
COc1cccc(C(=O)NNC(=O)C(=O)Nc2ccc(OC)cc2OC)c1 | -3% | -21% | 6 | 7% | ? | ?
CNCCCCCCCCSc1nc(C(C)C)ccc1C(=O)c1cccs1 | . | . | . | . | 4.2µM* | 4.2µM*
SMILES | S-ASM inh | TGFb SMAD3 inh | IL-1B inflam inh | HepG2 viability | DT40 TDP1 no CPT | DT40 TDP1 CPT
COCc1c(C(=O)N2CCN(Cc3ccc4c(c3)OCO4)CC2)oc2ccccc12 | 8% | -22% | -3 | -30% | ? | ?
CCOC(=O)c1[nH]c2c(c1Cc1ccccc1)C(=O)CC(c1ccc(C(C)(C)C)cc1)C2 (stereo unspecified) | . | -25% | . | 6% | ? | ?
OCCCc1nc2ccccc2n1CCc1ccccc1 | 1% | -12% | -1 | 4% | -8% | 0%
O=C(O)c1ccc(N/N=C/C=C/c2ccccc2[N+](=O)[O-])cc1 | 2% | -2% | 7 | -3% | ? | -29%
CCn1cc(C(c2ccccc2)C(C(C)=O)[N+](=O)[O-])c2ccccc21 (stereo unspecified) | -1% | -1% | -17 | 6% | ? | ?
Cc1ccc(C)c(NC(=O)CCCN2C(=O)COc3ccc(C)cc32)c1 | . | . | . | -37% | ? | ?
O=C(Nc1ccccc1Cl)c1c(F)c(F)c(F)c(F)c1F | 0% | 0% | ? | -28% | -18% | -11%
COC(=O)CN1C(=O)S/C(=C/c2ccc(N3CCCCC3)o2)C1=O | ? | 190% | -19 | -99% | ? | ?
COc1ccc(S(=O)(=O)N2CCOCC2)cc1NC(=O)Cc1c(Cl)cccc1Cl | 1% | -6% | 0 | 2% | ? | ?
CC1CCN(CCCCOc2ccccc2[N+](=O)[O-])CC1 | 2% | 24% | -62* | 10% | -13% | -37%
Cn1cncc1C#Cc1ccc(N2C(c3ccsc3)=Cc3ccc(F)cc3C2c2c[nH]c3ccccc23)cc1 (stereo unspecified) | . | . | 4 | . | ? | ?

Bioassay records deposited in PubChem by National Center for Advancing Translational Sciences (NCATS).
